Screens (PubChem BioAssay)
Shown are actives, neighbours in structure and some others; about 21% of the full set was active somewhere.
HCV inh: qHTS Assay for Inhibitors of Hepatitis C Virus (HCV) | Potency, µM (titrated, usually from 41.8 µM), without a hit: at the top dose activity change, negative = inhibition, usual class: inhibitors | Huh7.5.1 HCVcc-Cre infection, luciferase reporter, 44 h | actives 3.4% (n = 340,000); note: potency is the fitted concentration of half-maximal effect; % is set by controls: 0 for no effect and ±100 for the full control effect
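After 44 h co-culture of compound, cells and HCVcc-Cre (~0.5 moi), substrate is added for 15 min at room temperature and luciferase measured over 15 sec. Cells were seeded at 1,000/well and pre-cultured 4 h.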
AMA1-RON2 inh: qHTS for Inhibitors of AMA1-RON; Towards Development of Antimalarial Drug Lead: Primary Screen; Plasmodium falciparum AMA1 (3D7) - RON2 peptide interaction; AlphaScreen AMA1-biotinylated RON2 peptide binding; Potency, µM (doses to about 58.2 µM), for the others: at the top dose activity change, negative = inhibition, hits mostly inhibitors; actives 0.2% (n = 360,000);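 note: potency is the fitted concentration of half-maximal effect; 0% = vehicle wells and -100% = peptide control; nearly all actives have a fitted effect of over 45% in size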
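AMA1 (3D7) with his tag at 25 nM final met compounds first, then biotinylated RON2 peptide at 25 nM; detection used donor plus acceptor beads, 10 µg/mL apiece, read by AlphaScreen after 30 min at room temperature.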
Cycloheximide cs: Cycloheximide Counterscreen for Small Molecule Inhibitors of Shiga Toxin; cell reporter, cycloheximide protein synthesis inhibition counterscreen; max response, %; actives 12% (n = 300,000); AID 2314, 2010; in the data active = max response mostly above about 13%, no sharp cut-off; inactive = mostly below about 14%; note: read at 38.3 µM for the half of the compounds with a filed dose; 0% is about no effect
Pf growth 96h: Primary qHTS for delayed death inhibitors of the malarial parasite plastid, 96 hour incubation; P. falciparum luciferase reporter growth, 96 h; Potency, µM (series often up to 28.7 µM), for inactives: at the top dose activity change, negative = inhibition, actives largely listed as inhibitors; actives 6.9% (n = 320,000); AID 504834, 2011; note: potency is the fitted concentration of half-maximal effect; % is set by controls: 0 for no effect and ±100 for the full control effect
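Readout is luminescence from an integrated firefly luciferase in P. falciparum. Red cells, 2% hematocrit and 0.05% parasitemia final, were cultured with compound through two parasite generations (96 hours) at 37 C, 5% CO2.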
Pf growth 48h: Primary qHTS for delayed death inhibitors of the malarial parasite plastid, 48 hour incubation | P. falciparum luciferase growth in erythrocytes, 48 h | Potency, µM (top dose mostly 28.7 µM), for the others: at the top dose activity change, negative = inhibition, usual class: inhibitors | actives 5.9% (n = 310,000) | AID 504832, 2011; note: potency is the fitted concentration of half-maximal effect; % is set by controls: 0 for no effect and ±100 for the full control effect
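In quantitative HTS format, infected erythrocytes bearing luciferase-reporter parasites were treated for a single generation at 37 C. Luminescence after adding detection reagent served as the growth measure.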
Shiga inhibitor: A qHTS for Small Molecule Inhibitors of Shiga Toxin | Vero cells, Shiga toxin protein synthesis inhibition reporter | inhibition, % at 38.7 µM | actives 9.2% (n = 290,000) | AID 2315, 2010; in the data active = inhibition mostly above about 28%, no sharp cut-off; inactive = mostly below about 43%; note: 0% is about no effect
* marks the source's active call; other numbers are inactive results; i = inactive; ? = inconclusive; . = no result given; [ ] = remark or other dose. Unless noted, calls come from the whole dose curve; as a rule, active = well fitted curve in the direction sought with a large enough effect; inconclusive = small, poorly fitted or top-dose-only effect, or another doubt; inactive = no such curve, though single readings can be large; an effect the other way counts as inactive or inconclusive.

SMILES	HCV inh	AMA1-RON2 inh	Cycloheximide cs	Pf growth 96h	Pf growth 48h	Shiga inhibitor
CCOC(=O)CSc1ncnc2c1cnn2-c1ccccc1	4%	21%	-3	14%	12%	31
CCOc1ccc(S(=O)(=O)Nc2cccc(C(=O)NCC(c3ccccc3)N(C)C)c2)cc1 (centres undefined)	?	33%	.	?	20%	.
COc1ccc(C(=O)Nc2cc(C(F)(F)F)ccc2Cl)cc1OC	?	4%	-4	19%	-2%	-13
CC1C(=O)C(C)C(c2cc(Cl)ccc2O)NC1c1cc(Cl)ccc1O (centres undefined)	?	78%	1	11%	.	-3
Cc1ccc(C)c(-c2cc(C(=O)Nc3sc(C)c(C)c3C(N)=O)c3ccccc3n2)c1	11µM*	-16%	2	10µM*	?	-14
CCOC(=O)CCN(C(=O)Nc1ccccc1)C1CCCCC1	31%	9%	.	.	.	.
Cc1cccc(NC(=O)c2c(NC(=O)c3ccccc3)sc3c2CCCC3)c1	.	.	-1	.	.	25
O=C(Nc1ccc2c(c1)OCCO2)C1CCN(C(=O)c2ccc(F)cc2)CC1	1%	23%	31*	45%	54%	109*
CCN(CC)C(=O)CSc1nnc2sc3ccccc3n12	-1%	0%	3	?	28%	-8
Cc1ccc(C)n1-c1ccc(C(=O)/C=C/N(C)C)cc1	?	-10%	16	15µM*	?	38
Cc1ccc(Nc2nnc(SCC(=O)NCC3CCCO3)s2)cc1 (centres undefined)	2%	2%	.	.	.	.
COc1ccc(OC)c(C(c2nnnn2Cc2ccccc2)N2CCN(C3CCCCC3)CC2)c1 (centres undefined)	-16%	-3%	-1	-16%	10µM*	-12
Cc1ccc(-n2nc3c(=O)n(C(C)C(=O)NCc4ccc(Cl)cc4)nc(C)c3c2C)cc1 (centres undefined)	22µM*	-11%	15	1.7µM*	?	-7
CCOC(=O)c1cnc(-n2nc(C)cc2C)nc1N1CCOCC1	11%	46%	-1	?	14%	-8
Cc1ccc(C(=O)N(CC(=O)NC2CCCC2)c2ccc3c(c2)OCCO3)s1	?	-3%	10	13µM*	-15%	-18
CC(CC(=O)NC1CCCCC1)S(=O)(=O)c1ccc2c(c1)NC(=O)CO2 (centres undefined)	8%	12%	9	13µM*	8%	-9
CC(C)C(C(=O)N1CCOCC1)N1C(=O)c2ccccc2C1=O (centres undefined)	-3%	16%	4	10µM*	12%	-14
O=C(Nc1nc(-c2ccccc2)cs1)c1cccs1	?	15%	88*	177%	4%	123*
Cc1ccc(S(=O)(=O)N2CCCOC2CNC(=O)C(=O)NCc2ccc3c(c2)OCO3)cc1 (centres undefined)	-25%	2%	-3	-13%	-4%	-8
CC1Cc2cc(-c3csc(NC(=O)Cc4ccccc4)n3)ccc2N1S(C)(=O)=O (centres undefined)	0.71µM*	-7%	10	?	.	36
Cc1nn2c(=O)cc(CSCC(=O)Nc3ccccc3F)nc2s1	11%	4%	-1	?	10%	-8
CCn1c(=N)n(CC(=O)c2ccc(Br)s2)c2ccccc21	?	1%	1	?	?	5
S=C(NCc1ccco1)N/N=C/c1cccnc1	7%	83%	8	?	13%	16
CN(Cc1c(O)ccc2c1oc(=O)c1ccccc12)C1CCCCC1	-13%	21µM*	-1	?	5.2µM*	25
O=C(Nc1cc2c(cc1Br)OCCO2)c1cccs1	?	4%	42*	.	134%	181*
SMILES	HCV inh	AMA1-RON2 inh	Cycloheximide cs	Pf growth 96h	Pf growth 48h	Shiga inhibitor
Fc1ccc(Cc2nnc(-c3cccs3)o2)cc1	-1%	0%	33*	?	47%	43*
CC(C)(C)C(=O)OCc1nc(-c2ccc(Cl)cc2)cs1	-1%	57%	59*	147%	377%	69*
Cc1nc2ccccc2cc1OCc1ccccc1	10µM*	11%	46*	76%	48%	22
CCOC1=C2CN(S(=O)(=O)c3ccc(C)cc3)[C@H](c3ccccc3)C[C@@H]2N(S(=O)(=O)c2ccc(Br)cc2)[C@H](c2ccccc2)C1	.	27%	.	.	.	.
CC(C)(C)c1ccc(-c2cc(C(=O)NNC(=O)Nc3ccccc3)c3ccccc3n2)cc1	?	88%	22*	4.7µM*	.	39
Oc1ccc(Nc2nnc(-c3ccc(O)cc3)c3ccccc23)cc1	-21%	-3%	-1	90%	?	-14
CCOC(=O)c1c(C)oc2c1c1c(c3ccccc32)OCN(CCCC(=O)O)C1	10µM*	-3%	62*	20%	87%	89*
Cc1ccc(N=C/C(C(=O)C(F)(F)F)=C(\O)c2ccco2)cc1Cl	?	-15%	60*	41%	1%	106*
COc1ccc(-c2cn3c4c(sc3n2)CCCC4)cc1	-11%	-4%	36*	-23%	.	36
CC(C)NC[C@H]1CCc2cc(CO)c([N+](=O)[O-])cc2N1	.	.	.	-12%[12.8 µM]	-10%[12.8 µM]	.
Cc1nc2ccc(NC(=S)NCCCO)cc2nc1C	-4%	36%	13	47%	47%	40
CCCCn1c(O)c(/C=N/N2CCCCC2c2cccnc2)c(=O)[nH]c1=S (centres undefined)	-4%	-17%	6	?	20%	11
CC(=O)NC(Cc1cccc(F)c1)C(=O)NC1CCN(C(=O)c2ccc(C)cc2)CC1 (centres undefined)	-4%	17%	-1	-3%	-2%	15
CCN(CCNC(=O)CS(=O)(=O)Cc1nc(-c2cccc(OC)c2)oc1C)c1ccccc1	22µM*	-18%	6	?	-17%	-2
CC(=O)N1CCc2cc(S(=O)(=O)NCCC(=O)Nc3ccc4c(c3)OCCO4)ccc21	-15%	-22%	30*	?	57%	66
S=C(Nc1ccc(Cl)cc1Cl)Nc1ccccc1Oc1ccccc1	?	94%	13	?	?	-12
NCCC1CCCC(CCN)N1 (centres undefined)	2%	8%	.	26%	-1%	.
